Sampled rows, rich in hits. Any-hit rate of the full collection: about 8.1%.
ELG1 repair inh – blocks ELG1-dependent DNA repair in HEK293T cells | HEK293T ELG1-luciferase reporter, luminescence, 16 h; DNA damage induced by 5-fluorouridine | Potency, µM (titrated, usually from 46.1 µM), actives largely listed as inhibitors | actives 2.3% (n = 330,000) | AID 504467; note: nearly all actives have a fitted effect of over 55% in size
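In this reporter screen, reduction of luminescence relative to DMSO vehicle indicated activity. Compounds and 5-fluorouridine were added together to 2,000 cells per well, incubated for 16 hr at 37 °C, then developed with ONE-Glo.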
KB-V1 MDR tox – kills drug-selected multidrug resistant KB-V1 cells. Potency, µM (titrated, usually from 46.1 µM), hits mostly cytotoxic. actives 3.4% (n = 400,000). KB-V1 MDR cells viability, CellTiter-Glo, 72 h; note: nearly all actives have a fitted effect of over 60% in size
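Potencies derive from concentration-effect curves fitted to normalized luminescence (CellTiter-Glo) of KB-V1 cells treated for 72 h at 37 degrees C in phenol-red-free DMEM containing 10% FBS.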
SW480 rereplic – induces DNA re-replication in SW480 colon adenocarcinoma cells. AID 624297. Potency, µM (highest dose often 46.1 µM), usual class: activators. actives 1.8% (n = 340,000). SW480 DNA re-replication, Hoechst DNA content imaging, 48 h; note: nearly all actives have a fitted effect of over 55% in size
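Cells (250 per well) received 23 nL compound or DMSO by pin tool and were kept 48 hr at 37 C, 5% CO2. Nuclei were then stained with Hoechst for 40 min and scanned for DNA content.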
KB-3-1 cytotox – kills parental KB-3-1 adenocarcinoma cells | KB-3-1 viability, CellTiter-Glo ATP luminescence, 72 h | actives 1.4% (n = 400,000) | Potency, µM (series often up to 46.1 µM), hits mostly cytotoxic | AID 1347075; note: nearly all actives have a fitted effect of over 60% in size
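72 h, 37 °C compound treatment of KB-3-1 parental cells; CellTiter-Glo added, 10 min, luminescence read. Data corrected against DMSO-only plates and normalized before curve fitting.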
MCF10A rereplic – inducers of DNA re-replication in MCF 10A breast cells; MCF 10A DNA re-replication, Hoechst nuclear intensity, 48 h; Potency, µM (doses to about 46.1 µM), actives largely listed as activators; actives 2.9% (n = 350,000); AID 624296; note: nearly all actives have a fitted effect of over 50% in size
Hits are given with their value; . = inactive; ? = inconclusive; / = no result shown; [ ] = another dose, or the depositor's remark. Calls come from the whole dose curve; as a rule, active = well fitted curve in the direction sought with a large enough effect; inconclusive = small, poorly fitted or top-dose-only effect, or another doubt; inactive = no such curve, though single readings can be large; an effect the other way counts as inactive or inconclusive.

SMILES	ELG1 repair inh	KB-V1 MDR tox	SW480 rereplic	KB-3-1 cytotox	MCF10A rereplic
CCO/C(C)=N/n1c2nc3ccccc3nc2c2c(=O)n(C3CCCC3)c(C)nc21	?	?	.	.	.
COc1cccc(OC)c1C(=O)Nc1sc2c(c1C(N)=O)CCN(Cc1ccccc1)C2	.	.	.	.	.
COc1cccc(OC)c1-c1cnc(NC(C)=O)cn1	/	.	/	.	/
C=CC(=O)Nc1cccc(Nc2nc(N[C@H]3CC[C@H](N(C)C)CC3)nc3c2ncn3C(C)C)c1	/	.	?	18µM	?
Cc1cccc(NC(=O)C(C)C(=O)c2ccccc2)c1 (centres undefined)	.	.	.	.	.
Cc1ccc(NS(=O)(=O)c2cccc(C(=O)N3CCCCCCC3)c2)cc1	.	?	.	.	.
Cc1c(N)cc[n+](CC(=O)c2ccccc2)c1C	.	?	?	5.17µM	.
CC1=CSC2=NC(=O)/C(=C\c3cccn3-c3ccc([N+](=O)[O-])cc3)C(=N)N12	.	2.91µM	?	.	?
COCCNC(=O)c1cc(-c2ccc(-c3ccccc3)cc2)nc2ccccc12	.	.	?	20.6µM	?
Cc1cc(C)c2[nH]c(O)c(N=NC(=S)NCC3CCCO3)c2c1 (centres undefined)	?	?	.	.	.
COc1ccc(-c2cc(C(=O)N3CCN(C(c4ccccc4)c4ccccc4)CC3)no2)cc1	.	21µM	.	?	?
Cc1ccc(S(=O)(=O)NN=C2CC3CCC2(C)C3(C)C)cc1 (centres undefined)	/	.	.	.	.
CC(C)NC(=O)C(C)Oc1ccc(S(=O)(=O)NCc2ccc3c(c2)OCO3)cc1 (centres undefined)	?	.	.	.	.
Cc1cc(=O)[nH]c(N/N=C/c2ccccc2Cl)n1	?	.	.	.	?
Fc1ccc(NC(=S)NNc2ncc(C(F)(F)F)cc2Cl)c(F)c1	?	15µM	?	21µM	.
Cc1ccc(NC(=S)NC(NC(=O)c2ccccc2)C(Cl)(Cl)Cl)c(C)c1 (centres undefined)	?	16µM	.	?	?
CCc1nnc(NS(=O)(=O)c2ccc(NC(=O)CCC(=O)OC)cc2)s1	.	.	.	.	0.58µM
COc1ccc(N(C(=O)CCl)C(C(=O)NCCc2ccccc2)c2cccs2)cc1Cl (centres undefined)	?	13µM	?	8.2µM	6.5µM
CCOCCCn1c(=NC(=O)c2cccs2)c(C#N)cc2c(=O)n3cccc(C)c3nc21	.	?	?	.	9.2µM
CC(=O)Nc1ccc(S(=O)(=O)N(CC(=O)O)Cc2ccccc2)cc1	/	.	.[9.22 µM]	.	.
Cn1c(CCNC(=O)c2ccccc2)nc2cc(NC(=O)c3ccco3)ccc21	?	16.4µM	.	?	.
Cc1ccc(Nc2nc(CSc3nnc(-c4ccc(F)cc4)n3C)cs2)cc1	?	6.5µM	?	?	.
CCOC(=O)/C(=N\Nc1ccc(Cl)cc1)c1csc(Nc2ccccc2)n1	.	.	?	.	3.98µM
Cc1nc2ccc(S(=O)(=O)Nc3ccc(-c4nc5cccnc5s4)cc3)cc2s1	?	.	.	.	6.51µM
COc1ccc(Cc2noc(CN(C)C3CC(C)(C)NC(C)(C)C3)n2)cc1OC	.	.	.	.	.
SMILES	ELG1 repair inh	KB-V1 MDR tox	SW480 rereplic	KB-3-1 cytotox	MCF10A rereplic
O=C(c1ccc(F)cc1)c1c[nH]c(C(=O)NCc2ccco2)c1	.	.	.	.	.
COc1ccc(-c2c(C)nn(Cc3ccccc3)c2N)cc1	.	21µM	.	.	.
O=C(NCc1ccccc1)C1=C[C@H](c2ccc(C(F)(F)F)cc2)C[C@H](OCCCCO)O1	/	.	.[9.22 µM]	.	?
Cc1noc(/C=C/c2ccco2)c1S(=O)(=O)N1CCC(C(=O)N2CCc3ccccc3C2)CC1	?	.	?	?	18.4µM
CC(C)CCCCCCNC(=S)Nc1ccc(S(=O)(=O)N2CCOCC2)cc1	?	8.2µM	?	?	13µM
NS(=O)(=O)c1ccc(Nc2ccc3nonc3c2[N+](=O)[O-])cc1	.	.	?	.	.
CC(=NNC(=S)N(Cc1ccccn1)Cc1ccccn1)c1cnccn1	/	13µM	?	?	4.61µM
CSc1nnc(-c2sc3cc(Cl)ccc3c2Cl)n1C	.	18.4µM	.	?	?
Cc1ccc(NC(=O)CSc2ccc(-c3ccccn3)nn2)c(C)c1	21µM	.	.	.	?
N=c1n(Cc2ccccc2)c2ccccc2n1Cc1ccccc1	?	18µM	23µM	?	?
CSc1ccc(CNc2cccc3ccccc23)cc1	?	.	.	.	.
COc1ccc(C(=O)Nc2cccc(OC(=O)c3ccc(C)c(C)c3)c2)cc1	?	.	.	.	.
COc1cccc(N2CCN(c3ncnc4c3nc3n4CCCCC3)CC2)c1	/	?	/	16µM	/
CCCCCC1CCC(c2ccc(/C(N)=N/O)cc2)CC1 (centres undefined)	?	.	2.3µM	.	?
O=C(CC(c1ccccc1)c1ccccc1)Nc1ccc(Cl)cn1	11.6µM	?	?	?	?
O=C(N/N=C/c1ccc(OCC(=O)N2CCCCC2)cc1)c1ccccc1	.	.	.	.	.
COc1cccc(NC(=O)CN(C)C(=O)CSc2ccc3c(c2)OCCO3)c1	.	21µM	.	.	.
COc1ccc(OC)c(NC(=O)Cc2coc3cc(C)cc(C)c23)c1	?	16.4µM	.	.	.
O=C1COc2ccc(C(=O)COC(=O)c3ccccc3F)cc2N1	?	.	.	.	.
Cc1cc(Sc2ncnc(N)c2[N+](=O)[O-])ncn1	?	?	?	4.61µM	2.91µM
CCOC(=O)N1CCN(c2cc3nccnc3cc2F)CC1	?	21µM	.	.	.
COc1ccc(C(=O)N/N=C(\C)c2ccccn2)cc1OC	?	2.3µM	?	?	?
Cc1cc(=O)n2c(sc3ccccc32)c1C#N	.	.	23µM	.	?
Cc1cc(C)nc(NC(=O)/C=C/c2cccs2)c1	?	.	.	.	.
CCCCNc1c(-c2ccc(SC3CCCCC3)c(OC)c2)nc2ccc(C)cn12	?	?	?	?	10µM
SMILES	ELG1 repair inh	KB-V1 MDR tox	SW480 rereplic	KB-3-1 cytotox	MCF10A rereplic
CCOC(=O)c1sc2nc(CC(=O)OC)nc(N(C)CCc3ccccn3)c2c1C	.	.	.	.	.
Cc1nc(C(F)(F)F)c(C(=O)N/N=C(\N)c2ccccn2)s1	?	?	7.3µM	?	?
CCCC(=O)N1CCc2cc(OC)c(OC)cc2C1COc1ccc(C(=O)OC)cc1 (centres undefined)	/	?	/	.	/
COc1ccc(CN2CCSCC2)cc1C	?	.	.	.	.
COc1cc(S(=O)(=O)NC2CCCCC2)ccc1F	.	.	.	.	.
CNc1c(NS(=O)(=O)c2cc(NC(C)=O)ccc2C)c(=O)oc2ccccc12	.	.	.	?	.

Screening data: PubChem BioAssay, National Center for Advancing Translational Sciences (NCATS)
